The values below come from PubChem BioAssay.

By inhibition is commonly meant the change of the read-out against control, counted positive when it falls.

Assay [1] can be described thus: inhibitors of TNFa-induced NFkB p65 translocation, primary screen, imaging, HUVEC, MLSMR starter and 10KST1 sets (AID 438;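 active means inhibition above 20% together with a positive visual image hit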;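 further: compound added about 3h40 before a 20 min TNFalpha stimulation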;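 on inhibition: signal is the nuclear over cytoplasmic p65 intensity ratio per well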). The note with it: HUVEC TNFa-induced p65 nuclear translocation; cell count: measured here: nuclei count (cytotoxicity indicator), at 2.08 µM; inhibition: at 2 µM, stronger effect = higher value, 0% TNFa-plus-vehicle, 100% no-TNFa wells.
A short description of assay [2]: inhibitors of mutant huntingtin aggregation, primary screen, imaging, exon1htt(103Q)mCFP cells, high-content imaging (AID 483;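 active means visual image review flags a hit and inhibition of aggregation exceeds 20%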;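 further: compound exposure lasted 3 days before fixation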;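 on nuclei count: percent of the per-plate median nuclei count of sample wells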). The note with it: exon1htt(103Q)mCFP cell line, aggregate imaging, at 2 µM; inhibition of aggregation: stronger effect = higher value; nuclei count: measured here: cell count, toxicity.
Assay [3] in a line: inhibitors of E-selectin induction by TNFa, primary screen, imaging, HUVEC, immunofluorescence, MLSMR starter and 10KST1 sets (AID 487;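 active means visually confirmed hit in the image check and inhibition above 20%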;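 on inhibition: signal is fraction of cell area covered by stained E-selectin grains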;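 on nuclei count: 100% = median nuclei count of all wells on the same plate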). Conditions: HUVEC TNFalpha-induced E-selectin immunofluorescence imaging, at 2 µM; inhibition: stronger effect = higher value; nuclei count: measured here: cell number, toxicity.
The target in assay [4] is Voltage-gated potassium channel subunit beta-2 (Rattus norvegicus) (UniProt P62483). As to the kind of experiment: KvBeta enzyme negative modulators, primary screen, biochemical, NADPH fluorescence (AID 622;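 active means fluorescence slope higher than the sample average by over 3 SD, cut at about -0.22 in these data, passing the limit was not always enough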;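 further: slope of raw intensity against log time taken from 70 to 1610 s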). The note with it: recombinant KvBeta, 4-cyanobenzaldehyde reduction, at 10 µM, stronger effect = higher value.
Voltage-gated potassium channel subunit beta-2 (Rattus norvegicus), sequence (P62483 whole entry, looked up): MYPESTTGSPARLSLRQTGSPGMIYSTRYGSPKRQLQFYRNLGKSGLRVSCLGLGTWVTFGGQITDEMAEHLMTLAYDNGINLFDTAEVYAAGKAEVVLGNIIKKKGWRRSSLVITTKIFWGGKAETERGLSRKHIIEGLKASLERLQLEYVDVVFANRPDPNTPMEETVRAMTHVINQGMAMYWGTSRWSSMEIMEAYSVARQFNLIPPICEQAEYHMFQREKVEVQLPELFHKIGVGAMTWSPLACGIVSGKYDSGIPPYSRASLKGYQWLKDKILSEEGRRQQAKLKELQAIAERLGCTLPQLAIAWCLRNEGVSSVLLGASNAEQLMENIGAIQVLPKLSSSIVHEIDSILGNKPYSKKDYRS
For assay [5] the target is unchanged. Briefly: KvBeta positive modulators, primary screen, biochemical, NADPH fluorescence (AID 623;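 active means NADPH fluorescence slope more negative than the mean of all samples by about 3 SD, 99.7% confidence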;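 further: fluorescence intensity change per second fitted from 20 to 320 s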). Conditions: Recombinant KvBeta, NADPH fluorescence decrease slope, 10 min; at 10 µM; stronger effect = lower value.
Assay [6] has as its target Alpha-2C adrenergic receptor (Homo sapiens) (UniProt P18825). As to the kind of experiment: modulators of alpha2C/GIRK thallium flux, primary screen, cell-based, HEK293 alpha2C/GIRK1/2 (AID 624;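 active means fluorescence slope after compound addition differing from the mean of all screened samples at 99.7% confidence, in either direction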;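 further: slope of fluorescence ratio to pre-addition baseline per second over 15 to 24 s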). The note with it: thallium flux BTC fluorescence, at 10 µM, actives lie on both sides.
Assay [7] is described as follows: inhibitors of Sendai virus-induced IRF3 signaling, primary screen, TLR/RLR signaling modifier project, cell-based, Sendai virus stimulus, luciferase, 10K MLSCN set (AID 602276).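 Further: firefly luciferase from ISG56 promoter only with Renilla not read in this screen; 0% = Sendai virus plus DMSO and 100% = medium plus DMSO without virus.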 Conditions: HEK293 RL24 IRF3 luciferase reporter, at 10 µM, stronger effect = higher value. On the technique in general: Reporter assays use an easily measured gene product as a stand-in for the process of interest.

Assay [8] is described as follows: inhibitors of poly I:C-induced TLR3 signaling, primary screen, cell-based, poly I:C stimulus, luciferase, 10K MLSCN set (AID 602277;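 active means inhibition of the reporter signal at or above 50%; inactive means inhibition below 50%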). Conditions: HEK293-TLR3 RL24 IRF3 luciferase reporter, at 10 µM, stronger effect = higher value.

Calls of active or inactive are those of the source.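 How the source made its calls, unless noted: active means inhibition at or above 50% at 10 µM; inactive means inhibition below 50%.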

Alpha-2C adrenergic receptor (Homo sapiens), sequence (P18825 whole entry, looked up): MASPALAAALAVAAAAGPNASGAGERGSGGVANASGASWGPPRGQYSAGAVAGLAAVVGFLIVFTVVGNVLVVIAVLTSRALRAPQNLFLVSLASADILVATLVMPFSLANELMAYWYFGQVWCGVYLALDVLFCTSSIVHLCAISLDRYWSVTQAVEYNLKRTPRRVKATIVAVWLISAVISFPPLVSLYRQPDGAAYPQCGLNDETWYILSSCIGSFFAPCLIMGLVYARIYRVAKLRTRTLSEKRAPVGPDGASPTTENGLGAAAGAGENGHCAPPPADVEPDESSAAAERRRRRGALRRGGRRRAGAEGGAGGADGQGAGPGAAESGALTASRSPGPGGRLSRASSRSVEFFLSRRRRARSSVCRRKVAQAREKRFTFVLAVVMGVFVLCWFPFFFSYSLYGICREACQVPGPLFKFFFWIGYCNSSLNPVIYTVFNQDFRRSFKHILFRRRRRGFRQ

For `COc1ccc(N(CC(=O)Nc2ccc(F)c(Cl)c2)S(=O)(=O)c2c(C)noc2C)cc1`, in assay [1], the cell count was 372. Moreover, the inhibition was 2.7% (inactive) in assay [1], -23.6% (inactive) in assay [3], 16.5% (inactive) in assay [7] and 21.7% (inactive) in assay [8]. In assay [2], the inhibition of aggregation was -8.2% (inactive). Further, the nuclei count came out at 99% in assay [2] and 104% in assay [3]. Further, the fluorescence slope in assay [4] is -0.425 (inactive). For the same compound, the NADPH fluorescence slope in assay [5] was 1.3e-05 (inactive). The slope in assay [6] was 0.00672 (inactive).

With `Cc1ccc(NC(=O)CSc2nnc(-c3ccncc3)n2C)cc1C`, the cell count in assay [1] turned out to be 822. The inhibition in assay [1] is -13.9% (inactive); in assay [3], -44.4% (inactive); in assay [7], -15.3% (inactive); in assay [8], -22.4% (inactive). In assay [2], the inhibition of aggregation is 18.5% (inactive). Besides, the nuclei count in assay [2] came out at 85%; in assay [3], 130%. Moreover, the fluorescence slope in assay [4] is -0.591 (inactive). For the same compound, in assay [5], the NADPH fluorescence slope was 4.1e-06 (inactive). Besides, the slope in assay [6] is 0.00642 (inactive).

Consider `O=c1c2[nH]c3ccccc3c2ncn1CCCn1ccnc1`, for which the cell count in assay [1] amounted to 717. In addition, the inhibition was -0.2% (inactive) in assay [1], -21.4% (inactive) in assay [3], 26.3% (inactive) in assay [7] and 50.7% (active) in assay [8]. The inhibition of aggregation in assay [2] was -4.9% (inactive). Besides, the nuclei count in assay [2] amounted to 99.9%; in assay [3] it was 111%. In assay [4], the fluorescence slope is -0.42 (inactive). Further, the NADPH fluorescence slope in assay [5] was 3.1e-06 (inactive). Moreover, the slope in assay [6] was 0.00409 (inactive).

In the case of `CN(Cc1nc(-c2ccncc2)no1)S(=O)(=O)c1ccc(Cl)cc1`, the cell count in assay [1] turned out to be 601. Besides, the inhibition is -6.4% (inactive) in assay [1], 1% (inactive) in assay [3], -18.2% (inactive) in assay [7] and -26.6% (inactive) in assay [8]. Moreover, the inhibition of aggregation in assay [2] is -0.9% (inactive). Also, the nuclei count in assay [2] amounted to 88.3%; in assay [3] it was 94.8%. The fluorescence slope in assay [4] is -0.543 (inactive). Further, in assay [5], the NADPH fluorescence slope is 6.1e-06 (inactive). Also, the slope in assay [6] is 0.00478 (inactive).

Consider `CCOc1ccc(OCC)c(NC(=O)C2CCN(c3ncccn3)CC2)c1`, for which the cell count in assay [1] amounted to 588. The inhibition in assay [1] was -14.2% (inactive); in assay [3], -43.7% (inactive); in assay [7], 8.17% (inactive); in assay [8], 11.1% (inactive). Besides, in assay [2], the inhibition of aggregation was 10.9% (inactive). Further, the nuclei count came out at 103% in assay [2] and 113% in assay [3]. In addition, the fluorescence slope in assay [4] was -0.421 (inactive). The NADPH fluorescence slope in assay [5] is -5.1e-05 (inactive). Moreover, the slope in assay [6] is 0.0054 (inactive).

On to `CCN1CCCC1CNC(=O)c1cc2c(=O)n(C)c3ccccc3c2n1C` (stereo not drawn), for which the cell count in assay [1] is 656. Also, the inhibition in assay [1] was -5% (inactive); in assay [3], -41.6% (inactive); in assay [7], 2.48% (inactive); in assay [8] it was 40.8% (inactive). The inhibition of aggregation in assay [2] was -28.9% (inactive). Besides, the nuclei count is 113% in assay [2] and 114% in assay [3]. Further, the fluorescence slope in assay [4] was -0.55 (inactive). For the same compound, the NADPH fluorescence slope in assay [5] was 2.6e-06 (inactive). The slope in assay [6] is 0.00775 (inactive).

`CC1=C(C(=O)OCc2ccccc2)C(c2ccc(C)o2)C2=C(CCCC2=O)N1` (stereo not drawn): in assay [1], the cell count is 745. For the same compound, the inhibition is 1.9% (inactive) in assay [1], 29.9% (inactive) in assay [3], 2.43% (inactive) in assay [7] and 15.6% (inactive) in assay [8]. Besides, the inhibition of aggregation in assay [2] was 14.6% (inactive). Further, the nuclei count in assay [2] is 101%; in assay [3] it was 97%. In addition, the fluorescence slope in assay [4] is -0.466 (inactive). Also, in assay [5], the NADPH fluorescence slope is -3.8e-05 (inactive). In addition, the slope in assay [6] was 0.00603 (inactive).

In the case of `COCCn1c(CN2CCN(c3cccc(Cl)c3)CC2)nc2c1c(=O)n(C)c(=O)n2C`, the cell count in assay [1] stood at 712. Further, the inhibition was -6.3% (inactive) in assay [1], -24.9% (inactive) in assay [3], 12.7% (inactive) in assay [7] and 15.3% (inactive) in assay [8]. The inhibition of aggregation in assay [2] was 5.4% (inactive). Further, the nuclei count in assay [2] was determined as 99.5%; in assay [3], 120%. Moreover, the fluorescence slope in assay [4] is -0.582 (inactive). Besides, the NADPH fluorescence slope in assay [5] was -4e-05 (inactive). For the same compound, in assay [6], the slope is 0.00601 (inactive).

Turning to `O=C(Nc1ccncc1)c1cccc(F)c1`, the cell count in assay [1] is 559. For the same compound, the inhibition was -6.9% (inactive) in assay [1], -13.5% (inactive) in assay [3], 12.9% (inactive) in assay [7] and 13.8% (inactive) in assay [8]. Also, the inhibition of aggregation in assay [2] was -1.2% (inactive). In addition, the nuclei count in assay [2] came to 95.4%; in assay [3], 68.8%. In assay [4], the fluorescence slope was -0.375 (inactive). Also, in assay [5], the NADPH fluorescence slope was -4.9e-05 (inactive). Further, in assay [6], the slope was 0.00567 (inactive).

For the compound `CC(=O)Nc1ccc(S(=O)(=O)NCC(C)NS(=O)(=O)c2ccc(NC(C)=O)cc2)cc1` (stereo not drawn), the cell count in assay [1] worked out at 572. The inhibition in assay [1] is -9.7% (inactive); in assay [3], -204% (inactive); in assay [7], -11.9% (inactive); in assay [8], -13.4% (inactive). The inhibition of aggregation in assay [2] is 18.1% (inactive). Moreover, the values for the nuclei count in assay [2] and in assay [3] were 76% and 95.1%, respectively. For the same compound, in assay [4], the fluorescence slope was -0.442 (inactive). For the same compound, the NADPH fluorescence slope in assay [5] was 4.4e-05 (inactive). The slope in assay [6] was 0.0079 (inactive).

As to `CCOc1ccc2nc(SCC(=O)N3CCCCCC3)c(C#N)cc2c1`, in assay [1], the cell count was found to be 611. Further, the inhibition was 9.1% (inactive) in assay [1], -95.4% (inactive) in assay [3], -1.31% (inactive) in assay [7] and -24.8% (inactive) in assay [8]. For the same compound, in assay [2], the inhibition of aggregation is -7.9% (inactive). Also, the nuclei count came out at 98.1% in assay [2] and 150% in assay [3]. Moreover, the fluorescence slope in assay [4] was -0.584 (inactive). Besides, in assay [5], the NADPH fluorescence slope was -3.2e-05 (inactive). Moreover, the slope in assay [6] is 0.00304 (inactive).

As to `CCCn1c(SCC(=O)N2CCN(c3ccccc3)CC2)nc2ccccc2c1=O`, the cell count in assay [1] came out at 331. Moreover, the inhibition is -8.5% (inactive) in assay [1], 23.2% (inactive) in assay [3], -9.23% (inactive) in assay [7] and -10.6% (inactive) in assay [8]. The inhibition of aggregation in assay [2] was -6.7% (inactive). Further, the figures for the nuclei count in assay [2] and in assay [3] were 101% and 124%, respectively. Moreover, the fluorescence slope in assay [4] was -0.595 (inactive). Moreover, the NADPH fluorescence slope in assay [5] is 3.4e-07 (inactive). The slope in assay [6] is 0.00536 (inactive).

Turning to `COc1ccc(OCCOC(=O)c2cccs2)cc1`, the cell count in assay [1] came to 367. For the same compound, the inhibition in assay [1] is 14.9% (inactive); in assay [3], -11.5% (inactive); in assay [7], -2.79% (inactive); in assay [8], 4.6% (inactive). In addition, the inhibition of aggregation in assay [2] is -30.1% (inactive). Moreover, the nuclei count in assay [2] is 100%; in assay [3], 112%. Also, the fluorescence slope in assay [4] was -0.604 (inactive). Further, the NADPH fluorescence slope in assay [5] was 7.3e-06 (inactive). In addition, the slope in assay [6] was 0.00778 (inactive).
